mHTT-CaM PPI inh: mHTT-calmodulin interaction abrogation; P42858; AlphaScreen His-mHTT/GST-CaM binding, luminescence; inhibition, % at 15 µM; hit rate 3.6% among 190,000
Target sequence (P42858 whole entry, looked up, change not shown): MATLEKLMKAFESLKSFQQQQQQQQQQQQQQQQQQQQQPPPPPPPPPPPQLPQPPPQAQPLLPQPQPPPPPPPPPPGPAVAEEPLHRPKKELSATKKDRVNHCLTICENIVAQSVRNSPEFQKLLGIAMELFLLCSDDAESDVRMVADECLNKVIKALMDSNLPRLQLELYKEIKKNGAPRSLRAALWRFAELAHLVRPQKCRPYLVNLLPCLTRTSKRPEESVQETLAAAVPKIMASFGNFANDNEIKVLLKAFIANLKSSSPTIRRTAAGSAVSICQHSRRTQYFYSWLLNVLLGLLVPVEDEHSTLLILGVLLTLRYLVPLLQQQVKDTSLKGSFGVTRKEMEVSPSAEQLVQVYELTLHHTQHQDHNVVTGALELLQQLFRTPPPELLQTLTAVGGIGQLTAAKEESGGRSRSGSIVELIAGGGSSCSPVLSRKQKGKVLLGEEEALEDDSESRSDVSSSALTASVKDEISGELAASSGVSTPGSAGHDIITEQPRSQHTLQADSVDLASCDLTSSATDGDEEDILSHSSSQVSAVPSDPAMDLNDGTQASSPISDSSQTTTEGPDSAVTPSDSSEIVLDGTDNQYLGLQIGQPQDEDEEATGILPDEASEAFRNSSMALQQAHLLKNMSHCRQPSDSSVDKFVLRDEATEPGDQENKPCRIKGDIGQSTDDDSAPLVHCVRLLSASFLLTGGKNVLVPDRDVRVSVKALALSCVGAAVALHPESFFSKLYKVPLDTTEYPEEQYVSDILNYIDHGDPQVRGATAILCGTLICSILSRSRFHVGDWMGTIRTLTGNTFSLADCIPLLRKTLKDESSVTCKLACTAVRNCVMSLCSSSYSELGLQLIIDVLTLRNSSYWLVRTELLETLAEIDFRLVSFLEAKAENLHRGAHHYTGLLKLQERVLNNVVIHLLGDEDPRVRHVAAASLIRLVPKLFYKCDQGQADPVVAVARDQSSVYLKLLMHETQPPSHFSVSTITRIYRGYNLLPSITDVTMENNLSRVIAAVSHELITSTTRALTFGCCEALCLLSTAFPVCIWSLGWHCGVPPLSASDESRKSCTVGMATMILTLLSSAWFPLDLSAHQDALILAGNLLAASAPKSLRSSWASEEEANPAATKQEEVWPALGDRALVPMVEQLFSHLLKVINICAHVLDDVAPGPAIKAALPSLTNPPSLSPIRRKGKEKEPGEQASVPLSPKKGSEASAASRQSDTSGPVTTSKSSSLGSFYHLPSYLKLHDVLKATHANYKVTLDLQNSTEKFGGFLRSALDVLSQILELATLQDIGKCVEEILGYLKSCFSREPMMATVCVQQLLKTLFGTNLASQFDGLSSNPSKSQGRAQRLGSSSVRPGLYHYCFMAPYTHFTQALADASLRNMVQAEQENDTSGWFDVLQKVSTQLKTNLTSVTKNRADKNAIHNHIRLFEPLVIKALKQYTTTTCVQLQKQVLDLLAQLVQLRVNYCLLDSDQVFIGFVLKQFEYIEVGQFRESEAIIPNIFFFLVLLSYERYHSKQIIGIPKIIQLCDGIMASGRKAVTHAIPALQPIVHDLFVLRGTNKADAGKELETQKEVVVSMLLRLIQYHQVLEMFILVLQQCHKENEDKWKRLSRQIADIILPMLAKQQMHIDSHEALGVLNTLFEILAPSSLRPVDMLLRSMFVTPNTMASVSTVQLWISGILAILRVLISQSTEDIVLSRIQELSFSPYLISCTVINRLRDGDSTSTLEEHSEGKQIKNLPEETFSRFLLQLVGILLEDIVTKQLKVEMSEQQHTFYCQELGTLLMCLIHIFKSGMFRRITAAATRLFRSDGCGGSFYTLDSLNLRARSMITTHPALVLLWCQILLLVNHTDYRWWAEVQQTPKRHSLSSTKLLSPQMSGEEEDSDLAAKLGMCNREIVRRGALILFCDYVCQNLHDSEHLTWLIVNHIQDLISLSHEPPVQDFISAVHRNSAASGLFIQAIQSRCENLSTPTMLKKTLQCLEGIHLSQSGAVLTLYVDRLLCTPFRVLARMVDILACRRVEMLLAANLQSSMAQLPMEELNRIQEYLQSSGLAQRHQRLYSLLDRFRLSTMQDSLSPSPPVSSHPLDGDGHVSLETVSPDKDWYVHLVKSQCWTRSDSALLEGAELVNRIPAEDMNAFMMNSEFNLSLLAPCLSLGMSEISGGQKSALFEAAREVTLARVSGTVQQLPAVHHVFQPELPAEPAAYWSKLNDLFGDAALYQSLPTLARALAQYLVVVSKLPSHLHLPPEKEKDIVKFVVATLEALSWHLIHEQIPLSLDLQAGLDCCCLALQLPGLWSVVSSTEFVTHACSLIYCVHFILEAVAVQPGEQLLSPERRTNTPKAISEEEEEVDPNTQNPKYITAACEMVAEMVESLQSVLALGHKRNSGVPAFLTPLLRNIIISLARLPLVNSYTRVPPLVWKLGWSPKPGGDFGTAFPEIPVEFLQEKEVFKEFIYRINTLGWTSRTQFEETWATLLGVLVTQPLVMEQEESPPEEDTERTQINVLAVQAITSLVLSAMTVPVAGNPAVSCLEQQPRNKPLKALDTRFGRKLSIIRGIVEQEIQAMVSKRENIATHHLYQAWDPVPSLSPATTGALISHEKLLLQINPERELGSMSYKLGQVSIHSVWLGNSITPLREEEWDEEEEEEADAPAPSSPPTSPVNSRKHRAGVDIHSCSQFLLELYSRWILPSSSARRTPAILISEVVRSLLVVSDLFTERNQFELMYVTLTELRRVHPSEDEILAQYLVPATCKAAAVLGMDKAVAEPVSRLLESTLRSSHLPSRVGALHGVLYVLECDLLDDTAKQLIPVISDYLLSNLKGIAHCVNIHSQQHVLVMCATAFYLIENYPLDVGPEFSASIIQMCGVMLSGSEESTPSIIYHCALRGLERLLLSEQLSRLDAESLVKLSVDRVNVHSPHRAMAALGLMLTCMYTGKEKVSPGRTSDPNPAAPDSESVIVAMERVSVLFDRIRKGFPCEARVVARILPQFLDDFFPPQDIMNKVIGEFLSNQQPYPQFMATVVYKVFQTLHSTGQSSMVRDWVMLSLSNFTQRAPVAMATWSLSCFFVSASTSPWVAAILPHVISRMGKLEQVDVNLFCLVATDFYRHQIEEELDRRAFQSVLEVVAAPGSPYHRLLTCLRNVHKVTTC
Pf apPOL inh: Pf-apPOL DNA polymerase inhibition; Recombinant Pf-apPOL, molecular beacon fluorescence, 1.5 h; inhibition, % at 10 µM; hit rate 0.25% among 210,000
Each line names hits and unclear results; the compound was inactive in the other large screens. Many of the other results were omitted from the sample, so hits are more common in it than they were. No stated cut-off is given here; in the data, active means inhibition above about 50%; inactive means the rest.

COc1cc(OC)cc(C(=O)N2CCC(c3noc(-c4ccccc4OC)n3)CC2)c1	none
Nc1cc(=O)[nH]c(SCCOc2ccc(Cl)cc2)n1	mHTT-CaM PPI inh 100.3
C#CC1(O)CCC2C3CCc4cc(O)ccc4C3CCC21C (stereo not drawn)	none
COCc1cc(=O)[nH]c(N=C(N)Nc2cccc(Cl)c2)n1	none
O=C(NCc1ccccc1F)C1CC(=O)N(Cc2ccc(F)cc2)C1 (stereo not drawn)	none
CCOc1cccc2c1OC(c1cccc(OC)c1OC)N1N=C(c3cccnc3)CC21 (stereo not drawn)	none
CCN1CCN(C(=O)c2cc(C(C)C)n3nccc3n2)CC1	none
CC(C)CC(=O)N1CCc2c(c(C(=O)NCc3ccccc3)nn2C)C1	none
COc1ccc(CNC(=O)c2cccc(N3CCNC(c4ccccc4)C3)n2)c(OC)c1 (stereo not drawn)	mHTT-CaM PPI inh 97
Oc1[nH]c(=S)sc1C=CC=CC=Nc1ccccc1	mHTT-CaM PPI inh 95 (no result: Pf apPOL inh)
O=c1[nH]c(-c2ccc(Br)cc2)cn1-c1ccc(Cl)cc1	mHTT-CaM PPI inh 63
O=C(NCc1ccccc1)c1ccc(NC(=O)N2CC3CCCN3c3ccccc32)cc1 (stereo not drawn)	none
O=c1oc2c(Cl)cc(Cl)cc2cc1-c1nc2ccccc2[nH]1	none
CN(C)CCNC(=O)C1CCN(c2nc3ccc(-c4ccncc4)nc3s2)CC1	none
Cc1nc2c(C(=O)NC3CCCC3)c[nH]n2c(=O)c1Cc1ccc(Cl)cc1	mHTT-CaM PPI inh 55.0
c1cnc2c(c1)ccc1cccnc12	none (no result: mHTT-CaM PPI inh)
O=C(c1ccoc1)N1CCCC(c2ccnc(Nc3cccc(F)c3)n2)C1 (stereo not drawn)	mHTT-CaM PPI inh 72.0
O=C(C1CCCN(c2nccc3sccc23)C1)N1CCN(c2ccccc2F)CC1 (stereo not drawn)	mHTT-CaM PPI inh 89.8
Cc1cccc(C2CCCN2C(=O)c2cnn3c(C(F)F)cc(C4CC4)nc23)c1 (stereo not drawn)	none
O=C(COc1ccc([N+](=O)[O-])cc1)Nc1ccc(S(=O)(=O)N2CCc3ccccc32)cc1	none
CC(C)(C)n1nc2c(c1-n1cccc1)CN(C(=O)c1ccc(=O)[nH]c1)C2	none
Oc1ccccc1C1CC(c2ccc3c(c2)OCO3)=NC(c2cccc(F)c2)N1 (stereo not drawn)	none
COc1ccc(CCNC(=O)CC2CCN(C(=O)c3ccc(C)cc3)CC2)c(OC)c1	none
COc1ccccc1CNc1ccc2c(c1)CCC2	mHTT-CaM PPI inh 79
Cc1nc2cc(N3CC(C(=O)Nc4cccc(Cl)c4C)CC3=O)ccc2o1 (stereo not drawn)	none
COc1cccc(NC(=O)CN(C)S(=O)(=O)c2ccc3[nH]c4c(c3c2)CCCC4)c1	none
COc1cccc(/C=c2\sc3ncnn3c2=O)c1	none
O=S(=O)(Cc1ccccc1)N1CCC(Oc2cccc(C(F)(F)F)c2)CC1	none
O=c1[nH]c(-c2ccccc2O)nc2ccccc12	none
Cc1nc(N)sc1-c1csc(Nc2ccccc2)n1	mHTT-CaM PPI inh 89
COc1cccc(C2=NC3(CCN(C)CC3)NC(c3cc(Cl)ccc3O)C2)c1 (stereo not drawn)	mHTT-CaM PPI inh 52
Cc1ccc(C(=O)Nc2c3c(nn2C(C)(C)C)CS(=O)(=O)C3)cc1	Pf apPOL inh 88
CN1C(=O)c2ccccc2Sc2cc(NC(=O)C3CC(=O)N(c4ccccc4)C3)ccc21 (stereo not drawn)	none
Cc1ccc(OCC(=O)N2CCCCC2CCN2CCCCC2)cc1C (stereo not drawn)	mHTT-CaM PPI inh 54
O=[N+]([O-])c1ccc(S(=O)(=O)N2CCN(c3ncccn3)CC2)cc1	Pf apPOL inh 99
OCCN1CCN(C2C3CC4CC(C3)CC2C4)CC1 (stereo not drawn)	Pf apPOL inh 61.5
CCn1ccc2oc(C)c(C(=O)NCc3cc(C)ccc3C)c2c1=O	none
CC(C)Sc1cccc(C(=O)Nc2nnc(-c3ccnn3C(C)C)o2)c1	mHTT-CaM PPI inh 68
CCOc1ccc(/C=C(\C#N)c2nc3ccc(C)cc3[nH]2)cc1	none
O=C(Nc1c(Cl)c(Cl)c(O)c(Cl)c1Cl)c1ccccc1	mHTT-CaM PPI inh 85
CC1=CC(=O)C=C(C)C1=NS(=O)(=O)c1ccccc1	none
O=C(NCc1ccc2c(c1)OCO2)C(=O)NCc1nc(-c2ccccc2)no1	none
COCCN1C(=O)C(=O)C(=C(O)c2ccc(S(=O)(=O)N(C)C)cc2)C1c1ccc(Cl)cc1 (stereo not drawn)	none
Nc1cccc(NC(=O)c2ccccc2Br)c1	none
CCCc1c(C)nc2c(C(=O)NCc3ccccc3)c[nH]n2c1=O	none
CC12CCC(CC1N)C2 (stereo not drawn)	mHTT-CaM PPI inh 54.5
CC(=O)N1CCC2(CC1)N=C(c1ccc(C)cc1C)CC(c1cc(Cl)ccc1O)N2 (stereo not drawn)	mHTT-CaM PPI inh 87.8
O=C(C1=C(O)C(=O)N(CCCN2CCOCC2)C1c1cccs1)c1cccs1 (stereo not drawn)	none (no result: Pf apPOL inh)
CC(C)NC(=O)C1(O)c2cc(Br)ccc2NC(=O)N1c1ccccc1 (stereo not drawn)	none
COc1ccc(C(=O)NCCC2CCN(C(=O)c3ccc(F)cc3)CC2)cc1	none
CN(Cc1ccccc1)Cc1cncc(-c2cc3ccccc3s2)c1	mHTT-CaM PPI inh 80
CS(=O)(=O)c1ccc2nc(NC(=O)/C=C/c3cccc([N+](=O)[O-])c3)sc2c1	none
COc1ccc(C=C2Oc3cc(OC(=O)C(C)C)ccc3C2=O)cc1OC	mHTT-CaM PPI inh 62.4
O=C(NC1CCCCC1)N1CCC(OCc2nc(C3CC3)no2)CC1	none
COc1cc(C2C(C#N)=C(N)Oc3c2oc(CO)cc3=O)cc(OC)c1OC (stereo not drawn)	none
COc1ccc(CC(=O)NCCn2ccc3ccccc32)cc1OC	none
Cc1ccc(S(=O)(=O)N=C2C=C(NS(=O)(=O)c3ccccc3)C(=O)c3ccccc32)cc1	mHTT-CaM PPI inh 66.0
OC(COCC12CC3CC(CC(C3)C1)C2)CN1CCCC1 (stereo not drawn)	none
Cc1cccc(NC2=C(NCCO)C(=O)c3ccccc3C2=O)c1	mHTT-CaM PPI inh 74
CCc1cccc(CC)c1NC(=O)C1C2C=CC(O2)C1C(=O)O (stereo not drawn)	none
CC(C)Cc1nn2c(N)c(C=C3C=Nc4ccccc43)c(=O)nc2s1	none
CSc1ccc(N2CC(c3nnc(NC(=O)c4ccc(Cl)cc4)o3)CC2=O)cc1 (stereo not drawn)	none
COc1cccc2cc(C(=O)Nc3ccccc3F)c(=Nc3ccc(C(=O)O)cc3)oc12	none
Cc1ccc(-c2ccc(CN3C(C)C(=O)N(Cc4cn(Cc5ccco5)nn4)CCS3(=O)=O)cc2)cc1 (stereo not drawn)	none
CC1(C)O[C@@H](CN)[C@H](CN)O1	none (no result: Pf apPOL inh)
O=C(Nc1nonc1NC(=O)c1ccccc1F)c1ccccc1F	none
CC(C)(C)n1nc2c(c1NC(=O)c1ccc(F)cc1)CSC2	mHTT-CaM PPI inh 58

Compound activity from PubChem.
